# Laboratory results: PubChem BioAssay (EPA / NIEHS)
# Results filed as inconclusive are left out. The source made the active and inactive calls. Rule for the calls, unless noted: active = hit-call score of the fitted dose curve at least 0.9, where 1 is the maximum; inconclusive = response in the unintended direction; inactive = score below 0.9.
# Columns and labels:
# [1] = target: Thyroid hormone receptor alpha (Rattus norvegicus) + Thyroid hormone receptor beta (Rattus norvegicus) (UniProt P18113+P63059); experiment: TOX21_TR_LUC_GH3_Antagonist_Followup: Tox21 GH3 Thyroid Hormone Receptor Antagonism Luciferase Follow-Up Assay (AID 2283942)
# Method in brief: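 In a GH3 luciferase reporter line, test chemicals spanning 92 uM to 5nM final are co-incubated 24 h with 1.0 nM T3. Activity is expressed as relative luminescence units and analysed relative to DMSO.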
# THRA (gene 7067) = THRA (gene 7067) (UniProt P10827); experiment: TOX21_TRA_COA_Antagonist_Followup_ratio: Tox21 Thyroid Hormone Receptor alpha Antagonism through Coactivator Recruitment Follow-Up Assay, Ratio (AID 2283953)
# Method in brief: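 GST-TRα LBD 2.5 nM, BSA 0.10%, + cpd; then FITC-SRC-2 peptide 200 nM + Tb-anti-GST Ab 2 nM. TR-FRET ratio 520/495 nm. Norm: DMSO = 0%, T3 = 100%.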
# THRB (gene 7068) [2] = target: THRB (gene 7068) (UniProt P10828); experiment: TOX21_TRB_BLA_Antagonist_Followup_ratio: Tox21 Thyroid Hormone Receptor beta Antagonism Beta-lactamase (BLA) Follow-Up Assay, Ratio (AID 2283958)
# Method in brief: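 Cells were plated and allowed to attach for 5 h, then dosed with compounds in DMSO at 11 concentrations for 18 h at 37C. Beta-lactamase reporter activity was measured via CCF4-AM FRET as the 460:530 nm ratio.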
# [3] = TOX21_TRB_BLA_Antagonist_Followup_viability: Viability Assessment in the Tox21 Thyroid Hormone Receptor beta Antagonism Beta-lactamase (BLA) Follow-Up Assay (AID 2283961)
# Method in brief: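 HEK293T cells with GAL4-human TRβ LBD and UAS-bla reporter, 3,000 cells/well in 2% charcoal-stripped FBS medium; 11-point concentrations in triplicate, 18 h at 37C. Viability from ATP by CellTiter-Glo luminescence, 30 min RT, same plates.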
# THRB (gene 7068) [4] = target: THRB (gene 7068) (UniProt P10828); experiment: TOX21_TRB_COA_Antagonist_Followup_ratio: Tox21 Thyroid Hormone Receptor beta Antagonism through Coactivator Recruitment Follow-Up Assay, Ratio (AID 2283967)
# Method in brief: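 Coactivator (SRC-2) recruitment to purified GST-TRβ ligand-binding domain is monitored by terbium-to-fluorescein energy transfer, emission ratio 520:495 nm. DMSO wells define 0% and T3 wells 100% activity.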
# [5] = TOX21_TR_RXR_BLA_Antagonist_Followup_viability: Viability Assessment in the Tox21 Thyroid Hormone Receptor beta Retinoid X Receptor alpha (RXRa) Antagonism Beta-lactamase (BLA) Follow-Up Assay (AID 2283979)
# Method in brief: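 RXRa-UAS-bla HEK293T cells seeded 2,500/well in phenol red-free DMEM with 2% charcoal-stripped FBS, attached 5 h, then exposed to compounds at 11 concentrations in triplicate for 16 h at 37C/5% CO2. Viability read by CellTiter-Glo ATP luminescence; bidirectional fit versus DMSO.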
# PGR (gene 5241) [6] = target: PGR (gene 5241) (UniProt P06401); experiment: TOX21_PR_BLA_Followup_Agonist_ratio: Tox21 HEK293 Progesterone Receptor (PR) Agonism Beta-lactamase Follow-Up Assay, Ratio (AID 2283933)
# Method in brief: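 Cells were seeded and held 6 hr before compound addition, exposed for 16 hr at 37C, then given FRET substrate for 2 hr at room temperature. Agonism was scored from the blue/green substrate cleavage ratio against DMSO controls.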
# PGR (gene 5241) [7] = target: PGR (gene 5241) (UniProt P06401); experiment: TOX21_PR_BLA_Followup_Antagonist_ratio: Tox21 HEK293 Progesterone Receptor (PR) Antagonism Beta-lactamase Follow-Up Assay, Ratio (AID 2283934);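 note: PR-UAS-bla HEK293T cells stimulated with 1 nM R5020 agonist for 16 hr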
# Method in brief: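 Cells are plated, rested 6 hr, then dosed with test compound in DMSO and challenged with 1 nM promegestone. After 16 hr incubation, substrate loading for 2 h at room temperature precedes fluorescence reading; viability is measured in the same wells.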
# [8] = TOX21_PR_BLA_Followup_Agonist_viability: Viability Assessment in the Tox21 HEK293 Progesterone Receptor (PR) Agonism Beta-lactamase Follow-Up Assay (AID 2283935);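 note: signal loss means lower viability so actives are cytotoxic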
# Method in brief: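 Cells were plated in medium with 2% charcoal-stripped FBS and rested 6 hr. Compounds in DMSO were then added for 16 hr at 37C, followed by the FRET substrate step and CellTiter-Glo luminescence after 30 min.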
# [9] = TOX21_PR_BLA_Followup_Antagonist_viability: Viability Assessment in the Tox21 HEK293 Progesterone Receptor (PR) Antagonism Beta-lactamase Follow-Up Assay (AID 2283936);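 note: cells exposed to compound with R5020 agonist for 16 h; hits lower the luminescence signal meaning cytotoxicity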
# Method in brief: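 PR-UAS-bla HEK293T cells in medium with 2% charcoal-stripped FBS were treated with compounds plus R5020 for 16 hr at 37C. After the beta-lactamase read, CellTiter-Glo was added to the same wells and luminescence read after 30 min at room temperature.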
# PGR (gene 5241) [10] = target: PGR (gene 5241) (UniProt P06401); experiment: TOX21_PR_LUC_Followup_Agonist: Tox21 HEK293 Progesterone Receptor (PR) Agonism Luciferase Follow-Up Assay (AID 2283937; active = hit-call score of the fitted dose curve at least 0.9, where 1 is the maximum; inactive = score below 0.9)
# Method in brief: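 Seed HEK293-PR-A-luc cells, wait 5 h, add compounds in DMSO, incubate 16 h at 37C, add ONE-Glo, read luminescence after 30 min. Activity is increase over DMSO controls; run with a viability counter-screen.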
# PGR (gene 5241) [11] = target: PGR (gene 5241) (UniProt P06401); experiment: TOX21_PR_LUC_Followup_Antagonist: Tox21 HEK293 Progesterone Receptor (PR) Antagonism Luciferase Follow-Up Assay (AID 2283938);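 note: curve fitted upward as signal gain over DMSO baseline despite antagonist label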
# Method in brief: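 HEK293-PR-A-luc cells, 3,000/well, preincubated 5 h at 37C before compound addition in DMSO; 16 h compound exposure at 37C. ONE-Glo luciferase luminescence read after 30 min at room temperature, fitted relative to DMSO baseline.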
# [12] = TOX21_PR_LUC_Followup_Antagonist_viability: Viability Assessment in the Tox21 HEK293 Progesterone Receptor (PR) Antagonism Luciferase Follow-Up Assay (AID 2283940)
# Method in brief: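 HEK293-PR-A-luc, 3,000 cells/well; 5 h at 37C/0% CO2; compound pin transfer; 16 h incubation; CellTiter-Glo ATP luminescence, signal loss = cytotoxicity.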
# [13] = TOX21_PR_LUC_Followup_Agonist_viability: Viability Assessment in the Tox21 HEK293 Progesterone Receptor (PR) Agonism Luciferase Follow-Up Assay (AID 2283941);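 note: loss of signal means cytotoxicity so actives lower viability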
# Method in brief: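 Multiplexed viability endpoint of the PR agonist luciferase follow-up: HEK293-PR-A-luc cells treated 16 h at 37C, with viability scored as decrease in CellTiter-Glo ATP signal.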
# Chain of PGR (gene 5241) (P06401 whole entry, looked up): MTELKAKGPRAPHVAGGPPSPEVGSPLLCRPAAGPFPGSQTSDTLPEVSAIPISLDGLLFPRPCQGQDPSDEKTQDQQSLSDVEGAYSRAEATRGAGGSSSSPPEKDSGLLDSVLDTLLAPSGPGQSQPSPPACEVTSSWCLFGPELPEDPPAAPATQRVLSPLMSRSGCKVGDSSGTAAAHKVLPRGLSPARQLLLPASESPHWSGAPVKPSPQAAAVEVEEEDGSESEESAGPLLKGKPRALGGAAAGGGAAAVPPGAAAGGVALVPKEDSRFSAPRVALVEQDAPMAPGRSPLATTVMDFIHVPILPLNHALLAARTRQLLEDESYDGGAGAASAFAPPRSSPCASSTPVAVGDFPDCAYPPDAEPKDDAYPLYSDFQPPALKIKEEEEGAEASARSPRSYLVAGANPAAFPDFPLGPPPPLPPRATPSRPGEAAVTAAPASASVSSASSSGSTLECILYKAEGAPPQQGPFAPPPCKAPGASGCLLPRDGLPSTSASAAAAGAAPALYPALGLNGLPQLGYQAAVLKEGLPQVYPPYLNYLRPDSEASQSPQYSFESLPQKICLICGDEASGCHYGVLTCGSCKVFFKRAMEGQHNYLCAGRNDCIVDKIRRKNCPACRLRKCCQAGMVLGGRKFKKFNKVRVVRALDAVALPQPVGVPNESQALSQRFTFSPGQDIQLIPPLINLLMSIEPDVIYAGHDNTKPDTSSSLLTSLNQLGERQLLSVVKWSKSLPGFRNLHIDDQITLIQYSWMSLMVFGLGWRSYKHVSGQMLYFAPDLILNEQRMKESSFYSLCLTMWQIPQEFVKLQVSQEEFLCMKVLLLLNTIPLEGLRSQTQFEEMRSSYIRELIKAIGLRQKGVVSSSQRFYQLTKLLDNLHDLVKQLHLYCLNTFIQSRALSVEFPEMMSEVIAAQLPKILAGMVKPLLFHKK
# Chain of THRB (gene 7068) (P10828 whole entry, looked up, the tested form may be a part): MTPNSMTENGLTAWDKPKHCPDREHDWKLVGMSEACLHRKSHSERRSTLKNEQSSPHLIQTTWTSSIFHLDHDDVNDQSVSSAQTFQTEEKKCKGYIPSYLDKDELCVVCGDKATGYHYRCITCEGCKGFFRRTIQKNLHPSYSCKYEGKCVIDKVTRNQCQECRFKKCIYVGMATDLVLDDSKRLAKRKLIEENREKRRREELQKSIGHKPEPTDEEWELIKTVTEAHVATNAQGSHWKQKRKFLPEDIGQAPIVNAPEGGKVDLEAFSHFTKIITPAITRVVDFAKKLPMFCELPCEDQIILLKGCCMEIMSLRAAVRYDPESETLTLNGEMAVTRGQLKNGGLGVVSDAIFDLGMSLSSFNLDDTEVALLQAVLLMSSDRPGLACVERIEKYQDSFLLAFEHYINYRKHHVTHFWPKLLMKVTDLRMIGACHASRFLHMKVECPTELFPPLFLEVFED
# Chain of THRA (gene 7067) (P10827 whole entry, looked up, the tested form may be a part): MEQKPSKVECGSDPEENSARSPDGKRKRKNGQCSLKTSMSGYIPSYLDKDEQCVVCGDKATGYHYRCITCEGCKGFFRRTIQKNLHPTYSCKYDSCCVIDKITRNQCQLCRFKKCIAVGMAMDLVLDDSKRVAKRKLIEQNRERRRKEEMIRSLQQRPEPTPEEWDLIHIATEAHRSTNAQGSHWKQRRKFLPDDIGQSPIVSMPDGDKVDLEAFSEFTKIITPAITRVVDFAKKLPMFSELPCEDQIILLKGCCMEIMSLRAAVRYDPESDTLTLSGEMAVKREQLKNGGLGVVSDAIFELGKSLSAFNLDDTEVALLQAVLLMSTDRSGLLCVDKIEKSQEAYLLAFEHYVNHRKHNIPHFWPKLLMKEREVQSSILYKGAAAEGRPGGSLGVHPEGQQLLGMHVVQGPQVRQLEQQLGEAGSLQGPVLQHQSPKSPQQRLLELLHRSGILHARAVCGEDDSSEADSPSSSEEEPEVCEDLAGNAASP
smiles,measurement,setting,value
Cc1ccc(Nc2nccc(N(C)c3ccc4c(C)n(C)nc4c3)n2)cc1S(N)(=O)=O,AC50,[1],31.3 µM (active)
same,outcome,THRA (gene 7067),inactive
same,AC50,THRB (gene 7068) [2],14.7 µM (active)
same,AC50,[3],19.2 µM (active)
same,AC50,THRB (gene 7068) [4],19.2 µM (active)
same,outcome,[5],inactive
CCCOc1ccc2c(c1)CC[C@@H]1[C@@H]2CC[C@]2(C)C(OC)CC[C@@H]12 (stereo not given in full),outcome,PGR (gene 5241) [6],inactive
same,AC50,PGR (gene 5241) [7],12.8 µM (active)
same,outcome,[8],inactive
same,outcome,[9],inactive
same,outcome,PGR (gene 5241) [10],inactive
same,outcome,PGR (gene 5241) [11],inactive
CCN(CC)CC(=O)OCC(=O)[C@@]1(O)CC[C@H]2[C@@H]3CCC4=CC(=O)CC[C@]4(C)[C@H]3[C@@H](O)C[C@@]21C,outcome,PGR (gene 5241) [6],inactive
same,outcome,PGR (gene 5241) [7],inactive
same,outcome,[8],inactive
same,outcome,[9],inactive
same,AC50,PGR (gene 5241) [10],1.47 µM (active)
same,outcome,PGR (gene 5241) [11],inactive
same,outcome,[12],inactive
same,outcome,[13],inactive
